# Shown are actives, neighbours in structure and some others; about 21% of the full set was active somewhere.
# Pf growth 96h: P. falciparum growth inhibition at 96 hour, primary screen for plastid delayed-death inhibitors; P. falciparum luciferase reporter growth, 96 h; Potency, µM (doses to about 28.7 µM), for inactives: at the top dose activity change, negative = inhibition, most hits filed as inhibitors; 320,000 compounds, 6.9% hits; AID 504834; further: potency means the concentration at half of the fitted maximal effect; on the % scale 0 is the no-effect control and ±100 the full control effect
#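 Plates of compound plus infected erythrocytes (2% hematocrit, 0.05% parasitemia final) incubate 96 hours, 37 C, 5% CO2. Detection reagent added; reduced luminescence from the parasites' luciferase reporter flags inhibition.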
# NS1 inh: blocks influenza NS1 protein function; Potency, µM (top dose mostly 46.1 µM), for the others: at the highest dose activity, positive = more growth; 270,000 compounds, 0.4% hits; calls by dose curve; further: potency means the concentration at half of the fitted maximal effect; actives are rising curves; nearly all actives have a fitted effect of over 50% in size
#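 Read-out: OD600 growth recovery of NS1-expressing budding yeast. Cells grown overnight at 30C in -URA glucose medium, washed, resuspended and diluted 1:100 in 2% galactose assay medium, pH 6.0. Same strain lacking NS1 served as positive control.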
# Cycloheximide cs: counter-screen for Shiga toxin inhibitors: cycloheximide protein synthesis inhibition | max response, % | cell reporter, cycloheximide protein synthesis inhibition counterscreen | 300,000 compounds, 12% hits | AID 2314; in the data active means max response mostly above about 13%, no sharp cut-off; inactive means mostly below about 14%; further: read at 38.3 µM for the half of the compounds with a filed dose; 0% is about no effect
# Shiga inhibitor: inhibitors of Shiga toxin in Vero cells. Vero cells, Shiga toxin protein synthesis inhibition reporter. inhibition, % at 38.7 µM. 290,000 compounds, 9.2% hits. AID 2315; in the data active means inhibition mostly above about 28%, no sharp cut-off; inactive means mostly below about 43%; further: 0% is about no effect
# Pf growth 48h: P. falciparum growth inhibition at 48 hours (one generation); P. falciparum luciferase growth in erythrocytes, 48 h; Potency, µM (top dose mostly 28.7 µM), for the others: at the highest dose activity change, negative = inhibition, usual class: inhibitors; 310,000 compounds, 5.9% hits; further: potency means the concentration at half of the fitted maximal effect; on the % scale 0 is the no-effect control and ±100 the full control effect
#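 Here the parasites carry a stable luciferase gene and grow inside erythrocytes in Albumax-based RPMI medium with compound for one erythrocytic cycle. Activity is scored as loss of luminescent signal.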
# An asterisk follows results filed as active; i = inactive; ? = inconclusive; · = not tested or not shown; [ ] = remark or other dose. Unless noted, the call rests on the fitted dose curve; in most records, active means well fitted inhibition curve with a large enough effect; inconclusive means small, poorly fitted or top-dose-only effect, or another doubt; inactive means no such curve, though single readings can be large or run the other way.
SMILES,Pf growth 96h,NS1 inh,Cycloheximide cs,Shiga inhibitor,Pf growth 48h
Cn1c(SCC(=O)NC2CCCCC2)nnc1-c1cc2cc(Cl)ccc2o1,·,-1%,1,4,·
COc1ccccc1NS(=O)(=O)c1cc(NC(=O)Cn2cnc3c2c(=O)n(C)c(=O)n3C)ccc1C,?,?,2,14,?
CCOCCCn1c(C)nc2c[n+](CC(=O)c3ccc4ccccc4c3)cc(Br)c21,?,-4%,1,4,?
CCCCC/C=C\C[C@H](O)/C=C/c1cccc(C[C@H](O)CCCCO)n1,?,-5%,-2,-7,13µM*
Cc1ccnc(N2C(=O)C3C4CC(C(Br)C4Br)C3C2=O)c1 (configuration not stated),9.3µM*,22%,-1,-9,20%
COc1ccccc1/C=C/C(=O)N1CCc2cc(OC)c(OC)cc2C1C (configuration not stated),?,-10%,-2,-15,-9%
Cc1c(/C=N/NC(=O)c2cccs2)c2ccccc2n1Cc1ccccc1Cl,?,0%,23*,30*,?
CCOC(=O)c1csc(NC(=O)c2cccs2)n1,67%,-10%,33*,103*,109%
Cc1nn(C)cc1/C=C/C(=O)c1cccs1,70%,-29%,48*,58*,206%
O=C(CSc1ccc(-c2cccnc2)nn1)Nc1ccc(F)c(F)c1,?,9%,8,-10,?
C=CC1CN2CCC1CC2[C@@H](OC(=O)c1ccc(OC)cc1)c1ccnc2ccccc12 (some centres not stated),12%,-6%,-7,-24,2.9µM*
O=C(O)/C=C/C(=O)Nc1ccc(S(=O)(=O)N2CCCC2)cc1,?,·,8,13,-15%
Cc1nc(NC(=O)c2ccco2)sc1-c1csc(Nc2ccc(Cl)cc2)n1,9.3µM*,?,1,-4,9.3µM*
Cc1c(Cl)cccc1Nc1nc(NCCO)c2ccccc2n1,?,-67%,16*,45*,?
O=S(=O)(c1cc(Cl)ccc1Cl)N1CC2CCCN2c2ccc(C(F)(F)F)cc21 (configuration not stated),?,19%,-2,-13,?
CC(C)[C@H]1C(=O)N2CCC[C@H]2[C@]2(O)O[C@](NC(=O)[C@@H]3C=C4c5cccc6[nH]cc(c56)C[C@H]4N(C)C3)(C(C)C)C(=O)N12,7.4µM*,?,-2,-10,5.9µM*
O=C(Nc1ccc(-c2csc(Nc3ccccc3)n2)cc1)c1ccccc1,?,4%,2,16,?
CCOc1ccccc1-n1ccn(CC(=O)Nc2ccc(Br)cc2F)c(=O)c1=O,6%,·,·,·,-27%
CCCC1(c2ccccc2)NC(=O)N(CC(=O)N(C)Cc2c(F)cccc2Cl)C1=O (configuration not stated),-13%,-1%,-4,3,-18%
Cc1[nH]c2ccccc2c1/C=N/NC(=O)c1cccc([N+](=O)[O-])c1,4%,·,5,2,0%
Cc1ccccc1SCC(=O)Nc1cc(C(F)(F)F)ccc1N1CCOCC1,4.7µM*,·,·,·,2.1µM*
CCOc1ccccc1-c1nc(-c2ccc(NC(=O)Cc3ccccc3OC)cc2)no1,3.7µM*,-15%,7,-6,13µM*
COC(=O)c1ccccc1NC(=S)NC(=O)c1ccccc1,39%,-8%,9.0*,49,57%
O=C(c1n[nH]c(=O)c2ccccc12)N1CCN(S(=O)(=O)c2ccccc2Cl)CC1,5.9µM*,·,·,·,?
O=Cc1ccc(OCc2ccc3c(c2)OCO3)cc1,?,-108%,35*,·,-13%
SMILES,Pf growth 96h,NS1 inh,Cycloheximide cs,Shiga inhibitor,Pf growth 48h
CC(=O)Nc1ccc2c(c1)ncn2-c1ccccc1,12%,3%,49*,56*,76%
Nc1c(S(=O)(=O)c2cccs2)c2nc3ccccc3nc2n1Cc1cccs1,8.3µM*,-13%,-3,-14,?
O=C(O)CC(=O)Nc1ccccc1,2%,7%,2,-10,·
CN(C)c1ccc(CNn2cnnc2SCC(=O)NC(C)(C)C)cc1,18%,3%,-1,2,4%
CCCSc1nc(SCC(=O)NCc2ccccc2)c2c3c(sc2n1)COC(C)(CC)C3 (configuration not stated),15µM*,1%,-2,-5,?
COc1ccc(S(=O)(=O)N2CCCCC2)cc1NCC(=O)Nc1ccc(C)cc1,-29%,-6%,13,7,-4%
O=S1(=O)[C@H]2C[C@@H]3C=C[C@@]2(CN1Cc1ccc(F)cc1)O3,46%,-13%,-1,7,9%
COc1ccccc1NC(=O)N1C2CCCC1CC(NC(=O)c1ccccc1)C2 (configuration not stated),?,·,-3,-2,-26%
CCCn1c(NCc2cc(OC)ccc2OC)nc2ccccc21,·,-2%,27*,53,?
Cc1[nH]c(=O)c(C#N)c2c1CSC(C)(C)C2,23%,0%,1,-3,38%
CCOC(=O)c1ccc2[nH]c3c(c2c1)CCCC3O (configuration not stated),27%,-5%,24*,35,30%
CCn1c(-c2ccc(F)cc2)cnc1SCC(=O)N1CCc2ccccc21,-10%,3%,34*,97*,52%
O=C1CN(/N=C/c2ccc([N+](=O)[O-])o2)C(=O)N1,4.1µM*,-1%,-3,-14,13µM*
CN(C(=O)COC(=O)CSc1ccc(C(N)=O)cc1[N+](=O)[O-])C1CCS(=O)(=O)C1 (configuration not stated),-15%,·,·,·,0%
COc1ccc(C(=O)c2sc(Nc3cccc(OC)c3)c(C(=O)Nc3cccc(C)c3C)c2N)cc1,12µM*,13%,1,-14,·
Cc1ccc(N2C(=O)N3[C@H](c4ccc(F)cc4)[C@@H]4C(=O)N(C5CCCCC5)C(=O)[C@@H]4[C@]3(Cc3ccccc3)C2=O)cc1,12µM*,12%,-2,0,0%
COc1cc(NC(=S)NC(=O)c2ccccc2F)ccc1NC(=O)c1ccco1,0%,12%,7,17,58%
Cc1c2c(c(O)c3c(O)cccc13)C(=O)O[C@H]2C1C(N(C)C)C(O)=C(C(N)=O)C(=O)[C@H]1O (some centres not stated),·,·,-9,11,·
COc1ccccc1NC(=O)COn1nnc2ccc(S(=O)(=O)N3CCOCC3)cc21,-4%,·,6,46,-10%
CCN(CC)S(=O)(=O)c1ccc(N2CCOCC2)c(NC(=O)CC23CC4CC(CC(Br)(C4)C2)C3)c1,10µM*,-5%,-4,-6,-20%
COc1ccc(-n2c(SCC(=O)NCc3ccco3)nc3sc4c(c3c2=O)CCN(C)C4)cc1,?,22%,20,22,?
CC(=O)N/C(=C/c1ccc2c(c1)OCO2)C(=O)O,-8%,3%,1,8,0%
CCOc1cc2c(cc1OCC)-n1cccc1C(c1ccc(OC)c(O)c1)NC2 (configuration not stated),5%,3%,-6,-9,2.9µM*
Cc1cc(NCc2cccnc2)nc(N)n1,3%,4%,-2,-5,-5%
